Tested on: Plasmodium falciparum NF54 gametocytes
Experiment: viability index relative to DMSO control (fraction); higher = less gametocyte killing
Conditions: 12.5 µM, incubation time: 72 h
Outline: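 The viability index was calculated as the gametocyte particle count over the plate mean of solvent-only wells. For this, P. falciparum NF54 gametocytes of every stage (I–V) were held with compound at 12.5 µM for 72 hr at 37°C under low oxygen in 384-well plates. MitoTracker Red CMXRos staining for 20 min was followed by transfer of 5 µl into 40 µl of 500 nM dye in serum-free medium, with three fields imaged after 30 min.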

[1] = gametocyte stage: Stage I viability index
[2] = gametocyte stage: Stage II viability index
[3] = gametocyte stage: Stage III viability index
[4] = gametocyte stage: Stage IV viability index
[5] = gametocyte stage: Stage V viability index

Structure (SMILES)	viability index [1]	viability index [2]	viability index [3]	viability index [4]	viability index [5]
Cc1cccc(N2C(=O)C3C(C2=O)C2(c4ccccc4)C(=O)C3(c3ccccc3)C(c3ccc4c(c3)OCO4)=C2c2ccc3c(c2)OCO3)c1 (stereo not given)	1.16	0.896	1.08	0.886	1.03
CCCCNCC(O)(c1ccc(Cl)cc1)c1ccc(Cl)cc1	0.00663	0.0541	0.364	0.422	0.396
FC(F)(F)c1cccc(Nc2nc(-c3ccccc3)nc3ncccc23)c1	1.17	1.08	1.33	1.09	1.15
COc1ccc2nc(C)cc(Nc3ccc(Cl)cc3)c2c1	0.243	0.525	0.994	1.05	0.692
Clc1ccc2[nH]c3c(NCCCN4CCOCC4)ncnc3c2c1	0.0298	0.444	0.979	0.918	0.813
O=C(Nc1ccc(Cl)cc1)N1CCN(c2ccc3nncn3n2)CC1	0.865	1.02	1.15	1.14	1.11
Cc1cc(C=C2SC(=Nc3ccccc3)N(C3CCCC3)C2=O)c(C)n1-c1ccc(Cl)cc1	1.05	1.03	1.03	0.894	0.879
O=C(c1ccccc1F)N(Cc1ccc(Cl)cc1)c1ccccn1	0.716	0.955	0.997	0.93	0.967
COc1ccc(C=C2SC(=N)N(c3ccccc3OC)C2=O)cc1	0.642	0.916	0.942	0.769	0.923
O=C(NC1CCCC1)c1ccc(N2CCC(NCc3cccc(C(F)(F)F)c3)CC2)cc1	0.243	0.573	0.76	0.76	0.604
COc1ccc(CN2CCCC(C(=O)c3ccc(C(F)(F)F)cc3)C2)c(O)c1 (stereo not given)	0.049	0.0866	0.365	0.554	0.779
COc1ccccc1C(=O)ON=C(N)Cc1cccc2ccccc12	0.0446	0.121	0.299	0.373	0.195
COc1ccc(C(C)=O)cc1N1C(=O)C2C(C1=O)C1(c3ccccc3)C(=O)C2(c2ccccc2)C(c2ccc(C)cc2)=C1c1ccc(C)cc1 (stereo not given)	1.04	0.933	1.01	0.824	0.923
CCCCCCOC(=O)C1=C(C)NC(=O)NC1c1ccccc1F (stereo not given)	0.924	0.896	1.03	1.04	1.13
COc1cccc(Nc2nc(NCCO)c3ccccc3n2)c1	0.134	0.581	0.728	0.854	0.538
Cc1c(C)n(Cc2ccc(F)cc2)c2ccc(C(=O)NCc3ccco3)cc12	0.478	0.756	0.932	0.827	1
CCN(CC)CCNc1ncnc2c1[nH]c1ccc(Cl)cc12	0.0354	0.373	0.818	0.763	0.451
O=C(Nc1ccc(CN2CCOCC2)cc1)c1ccc(-c2ccc(Br)cc2)o1	0.141	0.543	0.926	0.787	1.16
Cc1ccc(CN2CCC(C(=O)Nc3ccc(-c4cc5ccccc5[nH]4)cc3)CC2)o1	0.00663	0.313	0.43	0.422	0.396
O=C(O)C1Cc2c([nH]c3ccccc23)C(c2ccc(Cl)cc2Cl)N1 (stereo not given)	1.04	0.891	1.08	1.05	0.967
COCCNC(=O)c1ccc(OC2CCN(Cc3ccc(F)c(F)c3)CC2)c(Cl)c1	0.672	0.812	1.07	0.979	0.901
OC(CNC1CCCCC1)Cn1c2ccc(I)cc2c2cc(I)ccc21 (stereo not given)	0.116	0.0916	0.122	0.168	0.13
COc1ccc2c(=O)cc(C(Cl)(Cl)Cl)oc2c1	0.0166	0.146	0.512	0.623	0.56
Cc1cc(NCCN2CCCCC2)c2ccc3ccccc3c2n1	0.0508	0.404	0.536	0.495	0.132
COc1cc(OC)c(N(C)C(=O)c2cc3c(s2)-c2ccccc2S(=O)(=O)C3)cc1Cl	0.00884	0.00676	0.0212	0.131	0.022
Brc1ccc(Nc2nc3ccccc3nc2Nc2ccc(Br)cc2)cc1	0.0192	0.00916	0.0204	0.0222	0.104
c1ccc(CNc2nc(Nc3ccccc3)nc3ccccc23)cc1	0.0367	0.211	0.586	0.563	0.481
CCOc1ccccc1CN1CCc2nc3cc(C(C)(C)C)nn3c(O)c2C1	0.89	0.7	0.583	0.737	0.597
CCCCCCC(O)(c1ccc(F)cc1)C(CN1CCOCC1)c1ccccc1 (stereo not given)	0.871	0.694	0.879	0.93	0.831
COCCn1c(C)nc2ccccc2c1=O	0.825	0.879	0.733	0.711	0.418

— the supplement of paper PMC4723716
